Among the data in ChEMBL document CHEMBL1961873, “Compounds: GSK PKIS; Assays: Nanosyn kinase panel” (2012) are inhibition values, retold here.

Assay [1] concerns the target T1, Inhibitor of nuclear factor kappa-B kinase subunit epsilon (Homo sapiens) (UniProt Q14164).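 Further: reported values are averaged percent inhibition figures against human IKKε.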
T1 sequence (whole entry): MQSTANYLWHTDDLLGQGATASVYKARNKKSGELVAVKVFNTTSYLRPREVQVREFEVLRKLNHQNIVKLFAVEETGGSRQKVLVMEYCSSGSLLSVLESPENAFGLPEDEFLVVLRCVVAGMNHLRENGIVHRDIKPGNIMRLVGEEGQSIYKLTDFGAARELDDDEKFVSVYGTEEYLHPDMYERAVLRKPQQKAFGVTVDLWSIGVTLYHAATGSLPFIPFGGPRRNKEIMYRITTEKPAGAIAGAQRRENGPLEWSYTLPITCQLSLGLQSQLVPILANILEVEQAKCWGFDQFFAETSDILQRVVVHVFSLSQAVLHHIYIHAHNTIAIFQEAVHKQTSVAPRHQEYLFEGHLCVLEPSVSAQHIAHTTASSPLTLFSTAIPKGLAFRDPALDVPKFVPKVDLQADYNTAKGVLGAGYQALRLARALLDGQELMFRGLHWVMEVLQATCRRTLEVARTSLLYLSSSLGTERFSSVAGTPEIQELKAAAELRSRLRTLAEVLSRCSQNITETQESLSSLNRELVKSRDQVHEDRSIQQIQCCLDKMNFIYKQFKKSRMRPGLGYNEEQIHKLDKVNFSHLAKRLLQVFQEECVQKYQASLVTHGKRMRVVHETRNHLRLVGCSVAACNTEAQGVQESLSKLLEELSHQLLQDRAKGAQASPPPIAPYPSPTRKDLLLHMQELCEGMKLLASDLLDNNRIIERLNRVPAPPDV
Conditions: at 1 µM.

The target in assay [2] is T2, Serine/threonine-protein kinase Nek1 (Homo sapiens) (UniProt Q96PY6).
T2 sequence (whole entry): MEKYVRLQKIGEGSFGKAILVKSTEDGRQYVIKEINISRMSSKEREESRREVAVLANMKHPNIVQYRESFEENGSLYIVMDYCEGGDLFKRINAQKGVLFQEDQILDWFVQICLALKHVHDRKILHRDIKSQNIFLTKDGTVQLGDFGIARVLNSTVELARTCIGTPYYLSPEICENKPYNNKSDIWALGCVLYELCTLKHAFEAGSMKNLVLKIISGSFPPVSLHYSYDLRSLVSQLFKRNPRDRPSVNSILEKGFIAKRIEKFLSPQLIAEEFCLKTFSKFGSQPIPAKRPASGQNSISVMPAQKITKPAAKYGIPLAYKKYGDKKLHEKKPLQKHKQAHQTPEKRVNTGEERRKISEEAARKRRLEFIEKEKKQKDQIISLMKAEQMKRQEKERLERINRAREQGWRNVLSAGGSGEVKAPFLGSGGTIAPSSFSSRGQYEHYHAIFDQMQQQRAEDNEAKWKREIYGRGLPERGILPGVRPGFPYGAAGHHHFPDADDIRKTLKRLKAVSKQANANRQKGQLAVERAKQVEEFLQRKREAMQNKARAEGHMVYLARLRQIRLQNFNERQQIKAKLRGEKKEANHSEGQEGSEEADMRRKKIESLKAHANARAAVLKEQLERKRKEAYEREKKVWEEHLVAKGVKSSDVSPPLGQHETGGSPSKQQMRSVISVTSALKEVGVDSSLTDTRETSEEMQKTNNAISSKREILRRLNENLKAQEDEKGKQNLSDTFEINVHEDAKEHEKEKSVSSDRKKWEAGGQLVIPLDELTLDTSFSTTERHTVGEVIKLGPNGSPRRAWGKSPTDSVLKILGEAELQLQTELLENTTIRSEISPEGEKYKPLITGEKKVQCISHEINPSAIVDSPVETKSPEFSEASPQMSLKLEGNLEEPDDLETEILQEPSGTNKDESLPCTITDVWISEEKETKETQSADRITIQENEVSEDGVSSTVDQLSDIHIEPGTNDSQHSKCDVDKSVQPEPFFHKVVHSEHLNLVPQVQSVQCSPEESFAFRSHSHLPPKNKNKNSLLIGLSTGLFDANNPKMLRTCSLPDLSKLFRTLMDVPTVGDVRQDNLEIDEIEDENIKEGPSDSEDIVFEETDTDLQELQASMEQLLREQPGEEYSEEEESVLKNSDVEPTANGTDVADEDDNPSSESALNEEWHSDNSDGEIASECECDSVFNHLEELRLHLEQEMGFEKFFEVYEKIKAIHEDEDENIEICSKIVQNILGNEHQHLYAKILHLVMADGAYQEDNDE
Conditions: at 0.1 µM.

The target of assay [3] is T2, Serine/threonine-protein kinase Nek1 (Homo sapiens). Conditions: at 1 µM.
For assay [4], the target named is T3, Serine/threonine-protein kinase Nek2 (Homo sapiens) (UniProt P51955).
T3 sequence (whole entry): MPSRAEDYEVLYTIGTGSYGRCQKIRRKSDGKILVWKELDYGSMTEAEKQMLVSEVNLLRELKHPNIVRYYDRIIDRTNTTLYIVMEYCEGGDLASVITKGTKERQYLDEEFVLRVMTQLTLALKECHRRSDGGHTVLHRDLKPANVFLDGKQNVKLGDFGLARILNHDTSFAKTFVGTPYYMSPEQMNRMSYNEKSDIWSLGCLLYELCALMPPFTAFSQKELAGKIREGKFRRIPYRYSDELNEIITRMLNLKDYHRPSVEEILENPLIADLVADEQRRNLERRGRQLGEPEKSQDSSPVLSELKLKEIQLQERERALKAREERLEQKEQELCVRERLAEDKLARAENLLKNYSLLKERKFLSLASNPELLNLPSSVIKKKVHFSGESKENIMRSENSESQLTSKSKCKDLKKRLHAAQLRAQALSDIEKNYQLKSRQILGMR
To be noted: at 0.1 µM.

For assay [5], the target named is T3, Serine/threonine-protein kinase Nek2 (Homo sapiens). Conditions: at 1 µM.
The target in assay [6] is Serine/threonine-protein kinase Nek6 (Homo sapiens) (UniProt Q9HC98). To be noted: at 0.1 µM.
Sequence of Serine/threonine-protein kinase Nek6 (Homo sapiens) (Q9HC98 whole entry): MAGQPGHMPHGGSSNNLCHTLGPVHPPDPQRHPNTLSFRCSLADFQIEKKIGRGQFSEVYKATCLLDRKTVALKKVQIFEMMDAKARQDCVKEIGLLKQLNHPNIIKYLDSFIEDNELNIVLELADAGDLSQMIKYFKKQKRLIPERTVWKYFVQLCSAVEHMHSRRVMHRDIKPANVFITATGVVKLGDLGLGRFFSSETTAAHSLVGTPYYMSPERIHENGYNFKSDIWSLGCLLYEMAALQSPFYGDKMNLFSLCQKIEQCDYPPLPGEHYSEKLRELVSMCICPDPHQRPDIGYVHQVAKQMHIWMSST
Assay [7] has the same target. To be noted: at 1 µM.
Assay [8] has as its target Serine/threonine-protein kinase Nek7 (Homo sapiens) (UniProt Q8TDX7). Conditions: at 0.1 µM.
Assay [9] shares this target. Conditions: at 1 µM.
Assay [10] addresses T4, Serine/threonine-protein kinase Nek9 (Homo sapiens) (UniProt Q8TD19).
T4 sequence (whole entry): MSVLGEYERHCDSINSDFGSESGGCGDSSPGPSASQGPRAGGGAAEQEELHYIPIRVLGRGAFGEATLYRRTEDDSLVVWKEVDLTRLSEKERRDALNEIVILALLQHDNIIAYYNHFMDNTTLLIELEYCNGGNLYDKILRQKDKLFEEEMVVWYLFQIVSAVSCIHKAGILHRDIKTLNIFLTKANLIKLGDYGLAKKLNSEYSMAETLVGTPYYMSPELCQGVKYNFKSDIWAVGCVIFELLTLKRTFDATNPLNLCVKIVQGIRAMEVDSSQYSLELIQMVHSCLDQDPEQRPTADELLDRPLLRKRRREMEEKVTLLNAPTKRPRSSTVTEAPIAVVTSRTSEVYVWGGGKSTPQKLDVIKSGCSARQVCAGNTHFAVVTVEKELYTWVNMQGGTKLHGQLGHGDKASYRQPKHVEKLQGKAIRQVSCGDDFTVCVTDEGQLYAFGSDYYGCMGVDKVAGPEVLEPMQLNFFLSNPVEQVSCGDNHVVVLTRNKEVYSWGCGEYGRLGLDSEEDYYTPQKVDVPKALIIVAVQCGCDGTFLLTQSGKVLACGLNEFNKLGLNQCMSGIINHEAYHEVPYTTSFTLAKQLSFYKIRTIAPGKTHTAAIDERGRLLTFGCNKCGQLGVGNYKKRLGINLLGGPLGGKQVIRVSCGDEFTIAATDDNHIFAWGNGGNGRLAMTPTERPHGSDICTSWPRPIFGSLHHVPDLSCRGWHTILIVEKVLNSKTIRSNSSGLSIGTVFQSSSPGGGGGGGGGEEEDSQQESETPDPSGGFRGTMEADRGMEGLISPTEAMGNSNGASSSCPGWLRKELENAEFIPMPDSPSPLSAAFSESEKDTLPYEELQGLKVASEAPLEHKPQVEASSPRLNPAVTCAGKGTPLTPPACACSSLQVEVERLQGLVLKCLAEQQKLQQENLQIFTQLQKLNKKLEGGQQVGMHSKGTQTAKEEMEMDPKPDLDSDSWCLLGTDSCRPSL
To be noted: at 0.1 µM.

Assay [11] addresses T4, Serine/threonine-protein kinase Nek9 (Homo sapiens). Conditions: at 1 µM.
Assay [12] concerns the target Serine/threonine-protein kinase PLK1 (Homo sapiens) (UniProt P53350). Conditions: at 0.1 µM.
Assay [13] shares this target. Conditions: at 1 µM.
The target of assay [14] is T5, Dual specificity protein kinase TTK (Homo sapiens) (UniProt P33981).
T5 sequence (whole entry): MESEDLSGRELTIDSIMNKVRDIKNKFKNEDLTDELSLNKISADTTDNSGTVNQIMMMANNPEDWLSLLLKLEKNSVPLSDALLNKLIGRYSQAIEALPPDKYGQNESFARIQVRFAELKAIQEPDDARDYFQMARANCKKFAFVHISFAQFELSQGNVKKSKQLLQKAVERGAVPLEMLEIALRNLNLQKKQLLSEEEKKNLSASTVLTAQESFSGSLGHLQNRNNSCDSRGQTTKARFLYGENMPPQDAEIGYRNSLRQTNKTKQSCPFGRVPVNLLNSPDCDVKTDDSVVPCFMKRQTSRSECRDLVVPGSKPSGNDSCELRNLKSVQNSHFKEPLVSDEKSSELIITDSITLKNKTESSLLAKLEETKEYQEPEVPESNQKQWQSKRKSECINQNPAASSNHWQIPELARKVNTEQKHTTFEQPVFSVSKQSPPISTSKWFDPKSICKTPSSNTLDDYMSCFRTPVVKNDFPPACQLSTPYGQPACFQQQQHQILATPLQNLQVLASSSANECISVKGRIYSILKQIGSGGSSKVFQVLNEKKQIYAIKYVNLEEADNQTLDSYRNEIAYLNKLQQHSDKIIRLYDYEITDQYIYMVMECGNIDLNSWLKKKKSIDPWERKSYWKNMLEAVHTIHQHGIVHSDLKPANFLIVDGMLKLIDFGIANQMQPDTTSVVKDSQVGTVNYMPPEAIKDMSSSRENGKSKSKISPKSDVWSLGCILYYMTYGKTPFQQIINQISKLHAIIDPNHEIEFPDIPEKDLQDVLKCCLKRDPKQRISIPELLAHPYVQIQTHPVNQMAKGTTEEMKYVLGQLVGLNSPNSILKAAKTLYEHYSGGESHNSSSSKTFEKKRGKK
To be noted: at 0.1 µM.

For assay [15], the system named is T6, Receptor-type tyrosine-protein kinase FLT3 (Homo sapiens), P36888 [D835Y].
T6 sequence (whole entry): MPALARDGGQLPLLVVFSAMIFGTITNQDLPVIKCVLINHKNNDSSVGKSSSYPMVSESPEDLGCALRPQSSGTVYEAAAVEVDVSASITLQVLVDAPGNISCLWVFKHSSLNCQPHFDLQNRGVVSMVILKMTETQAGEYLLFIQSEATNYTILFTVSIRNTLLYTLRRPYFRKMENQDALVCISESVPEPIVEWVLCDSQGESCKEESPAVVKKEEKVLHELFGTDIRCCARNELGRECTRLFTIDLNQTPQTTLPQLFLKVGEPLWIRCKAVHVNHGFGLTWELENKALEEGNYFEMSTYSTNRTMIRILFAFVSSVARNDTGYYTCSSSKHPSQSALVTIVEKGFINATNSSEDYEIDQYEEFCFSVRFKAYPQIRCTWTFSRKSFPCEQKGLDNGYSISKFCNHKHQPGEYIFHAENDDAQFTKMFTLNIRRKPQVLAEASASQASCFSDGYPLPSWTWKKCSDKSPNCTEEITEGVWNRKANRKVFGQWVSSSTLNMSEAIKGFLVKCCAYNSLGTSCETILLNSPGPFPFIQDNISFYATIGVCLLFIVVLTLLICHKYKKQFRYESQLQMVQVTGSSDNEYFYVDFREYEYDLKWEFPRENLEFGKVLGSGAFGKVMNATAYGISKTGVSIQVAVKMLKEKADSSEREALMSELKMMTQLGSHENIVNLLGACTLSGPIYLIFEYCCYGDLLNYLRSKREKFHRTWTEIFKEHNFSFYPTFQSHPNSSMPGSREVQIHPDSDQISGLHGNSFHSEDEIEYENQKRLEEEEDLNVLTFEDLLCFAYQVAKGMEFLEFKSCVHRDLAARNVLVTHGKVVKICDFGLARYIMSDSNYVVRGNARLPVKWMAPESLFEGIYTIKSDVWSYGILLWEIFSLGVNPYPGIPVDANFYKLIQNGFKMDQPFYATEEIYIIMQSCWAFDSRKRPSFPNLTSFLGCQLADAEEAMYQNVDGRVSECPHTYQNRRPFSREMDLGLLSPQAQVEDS
To be noted: at 1 µM.

Assay [16] addresses Vascular endothelial growth factor receptor 3 (Homo sapiens) (UniProt P35916). Conditions: at 0.1 µM.
The target is the same in assay [17]. To be noted: at 1 µM.
Assay [18] addresses Macrophage colony-stimulating factor 1 receptor (Homo sapiens) (UniProt P07333). Conditions: at 0.1 µM.
For assay [19] the target is unchanged. Conditions: at 1 µM.
Assay [20] concerns the target Tyrosine-protein kinase Fyn (Homo sapiens) (UniProt P06241). To be noted: at 0.1 µM.

Sequence of Macrophage colony-stimulating factor 1 receptor (Homo sapiens) (P07333 whole entry): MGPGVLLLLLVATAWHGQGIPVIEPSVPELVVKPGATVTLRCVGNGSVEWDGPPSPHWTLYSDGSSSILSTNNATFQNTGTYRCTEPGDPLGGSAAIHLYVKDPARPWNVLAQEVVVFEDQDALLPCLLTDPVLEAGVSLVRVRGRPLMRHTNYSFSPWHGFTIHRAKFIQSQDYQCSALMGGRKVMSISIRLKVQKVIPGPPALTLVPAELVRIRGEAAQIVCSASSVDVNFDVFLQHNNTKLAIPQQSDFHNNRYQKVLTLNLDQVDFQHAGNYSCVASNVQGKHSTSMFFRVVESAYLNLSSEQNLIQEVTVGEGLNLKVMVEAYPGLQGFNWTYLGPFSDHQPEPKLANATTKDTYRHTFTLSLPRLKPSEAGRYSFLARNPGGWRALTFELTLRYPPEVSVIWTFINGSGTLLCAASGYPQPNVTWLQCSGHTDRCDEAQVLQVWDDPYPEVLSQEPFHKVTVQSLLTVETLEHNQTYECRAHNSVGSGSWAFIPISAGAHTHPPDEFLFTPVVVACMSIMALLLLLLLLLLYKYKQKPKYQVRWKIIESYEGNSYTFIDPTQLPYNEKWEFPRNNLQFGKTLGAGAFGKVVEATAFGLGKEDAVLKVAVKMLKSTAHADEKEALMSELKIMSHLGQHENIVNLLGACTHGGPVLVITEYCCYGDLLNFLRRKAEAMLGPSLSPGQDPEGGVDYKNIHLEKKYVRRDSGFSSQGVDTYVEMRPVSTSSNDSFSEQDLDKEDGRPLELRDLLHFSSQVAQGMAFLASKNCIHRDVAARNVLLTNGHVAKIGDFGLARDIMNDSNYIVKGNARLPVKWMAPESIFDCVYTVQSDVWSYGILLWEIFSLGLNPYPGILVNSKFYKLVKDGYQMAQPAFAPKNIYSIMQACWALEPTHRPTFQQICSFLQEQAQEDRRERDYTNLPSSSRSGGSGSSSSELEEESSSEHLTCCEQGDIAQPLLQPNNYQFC
Sequence of Vascular endothelial growth factor receptor 3 (Homo sapiens) (P35916 whole entry): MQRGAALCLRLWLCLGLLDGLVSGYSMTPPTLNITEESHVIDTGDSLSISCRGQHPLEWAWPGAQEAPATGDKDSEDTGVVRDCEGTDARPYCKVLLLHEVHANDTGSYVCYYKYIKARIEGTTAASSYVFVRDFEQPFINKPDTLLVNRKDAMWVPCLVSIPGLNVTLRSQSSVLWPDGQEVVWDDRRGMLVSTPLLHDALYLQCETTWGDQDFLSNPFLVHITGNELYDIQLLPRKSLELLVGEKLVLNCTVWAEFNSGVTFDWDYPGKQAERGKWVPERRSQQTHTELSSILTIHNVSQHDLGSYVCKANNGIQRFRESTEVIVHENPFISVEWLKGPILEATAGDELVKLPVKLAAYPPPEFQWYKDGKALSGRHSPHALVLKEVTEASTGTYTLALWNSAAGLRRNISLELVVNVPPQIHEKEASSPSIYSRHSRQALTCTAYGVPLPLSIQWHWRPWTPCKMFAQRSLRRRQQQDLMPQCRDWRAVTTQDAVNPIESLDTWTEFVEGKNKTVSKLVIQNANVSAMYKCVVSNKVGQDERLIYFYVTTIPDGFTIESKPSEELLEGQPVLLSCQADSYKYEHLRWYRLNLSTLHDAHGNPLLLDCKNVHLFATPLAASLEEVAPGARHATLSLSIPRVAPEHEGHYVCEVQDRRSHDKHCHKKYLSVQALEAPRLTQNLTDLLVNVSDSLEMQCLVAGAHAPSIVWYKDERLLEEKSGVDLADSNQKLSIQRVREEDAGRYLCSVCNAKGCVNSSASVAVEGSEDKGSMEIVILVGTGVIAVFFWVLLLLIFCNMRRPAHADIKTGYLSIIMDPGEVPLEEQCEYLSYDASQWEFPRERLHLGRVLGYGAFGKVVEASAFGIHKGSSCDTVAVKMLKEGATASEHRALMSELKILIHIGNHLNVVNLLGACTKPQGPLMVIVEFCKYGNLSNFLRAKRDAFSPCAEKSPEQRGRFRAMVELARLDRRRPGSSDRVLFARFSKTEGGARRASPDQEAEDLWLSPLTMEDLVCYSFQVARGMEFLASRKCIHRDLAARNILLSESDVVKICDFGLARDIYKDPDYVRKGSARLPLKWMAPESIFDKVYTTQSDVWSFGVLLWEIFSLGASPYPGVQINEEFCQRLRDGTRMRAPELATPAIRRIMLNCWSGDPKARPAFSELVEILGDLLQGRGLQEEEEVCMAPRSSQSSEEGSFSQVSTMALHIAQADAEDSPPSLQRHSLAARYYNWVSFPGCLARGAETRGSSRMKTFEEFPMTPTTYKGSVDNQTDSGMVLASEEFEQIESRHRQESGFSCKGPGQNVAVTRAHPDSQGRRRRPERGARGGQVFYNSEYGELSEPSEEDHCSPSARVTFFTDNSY
Sequence of Serine/threonine-protein kinase PLK1 (Homo sapiens) (P53350 whole entry): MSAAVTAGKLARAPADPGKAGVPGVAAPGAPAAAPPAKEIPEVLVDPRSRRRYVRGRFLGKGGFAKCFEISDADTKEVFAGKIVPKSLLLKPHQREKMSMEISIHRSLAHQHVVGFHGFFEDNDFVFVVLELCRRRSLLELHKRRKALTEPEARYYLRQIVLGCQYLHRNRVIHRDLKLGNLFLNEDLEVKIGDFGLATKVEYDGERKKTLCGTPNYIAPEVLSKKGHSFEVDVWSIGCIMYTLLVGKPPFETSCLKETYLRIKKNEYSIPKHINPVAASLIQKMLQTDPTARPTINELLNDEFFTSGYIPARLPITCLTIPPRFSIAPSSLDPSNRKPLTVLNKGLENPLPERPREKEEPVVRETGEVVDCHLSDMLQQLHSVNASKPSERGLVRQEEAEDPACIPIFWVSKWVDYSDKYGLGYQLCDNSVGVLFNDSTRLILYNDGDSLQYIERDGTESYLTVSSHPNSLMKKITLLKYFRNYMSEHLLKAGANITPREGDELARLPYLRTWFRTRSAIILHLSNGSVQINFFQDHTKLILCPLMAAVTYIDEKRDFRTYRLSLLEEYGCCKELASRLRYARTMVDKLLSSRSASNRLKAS
Sequence of Serine/threonine-protein kinase Nek7 (Homo sapiens) (Q8TDX7 whole entry, looked up): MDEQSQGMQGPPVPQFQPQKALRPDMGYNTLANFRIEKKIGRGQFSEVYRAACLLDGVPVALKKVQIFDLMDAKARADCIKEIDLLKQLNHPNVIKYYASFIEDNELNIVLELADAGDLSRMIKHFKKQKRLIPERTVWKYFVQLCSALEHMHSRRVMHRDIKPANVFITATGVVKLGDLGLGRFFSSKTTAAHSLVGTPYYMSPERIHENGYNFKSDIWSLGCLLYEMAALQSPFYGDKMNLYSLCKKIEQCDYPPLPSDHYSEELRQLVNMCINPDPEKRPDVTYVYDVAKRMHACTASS
Sequence of Tyrosine-protein kinase Fyn (Homo sapiens) (P06241 2-537 limits assumed): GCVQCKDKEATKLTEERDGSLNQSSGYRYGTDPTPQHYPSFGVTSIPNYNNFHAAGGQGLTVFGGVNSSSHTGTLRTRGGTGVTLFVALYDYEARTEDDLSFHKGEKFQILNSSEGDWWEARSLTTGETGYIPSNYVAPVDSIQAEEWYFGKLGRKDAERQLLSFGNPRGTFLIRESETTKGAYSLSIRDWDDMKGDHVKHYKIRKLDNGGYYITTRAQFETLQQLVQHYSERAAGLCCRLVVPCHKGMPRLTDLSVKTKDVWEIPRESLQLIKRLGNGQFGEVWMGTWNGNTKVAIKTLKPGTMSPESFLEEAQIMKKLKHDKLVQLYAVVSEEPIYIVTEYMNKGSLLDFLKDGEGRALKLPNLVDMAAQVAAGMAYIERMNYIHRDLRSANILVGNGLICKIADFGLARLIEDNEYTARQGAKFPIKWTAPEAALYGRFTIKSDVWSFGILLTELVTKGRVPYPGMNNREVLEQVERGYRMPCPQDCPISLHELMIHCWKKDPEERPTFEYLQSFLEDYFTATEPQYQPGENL

The inhibition is the drop in the measured response relative to a control, in per cent. High values mean a strong effect, low ones a weak effect. As for `NS(=O)(=O)c1cccc(N/C=C2\C(=O)Nc3ccccc32)c1`, the inhibition in assay [1] amounted to 14.5%; in assay [2], 2.63%; in assay [3], 4.56%; in [4], 5.64%; in assay [5], 4.55%; in assay [6] it was 1.86%. Also, the inhibition in [7] is 1.95%; in assay [8], 6.51%; in [9], 4.33%; in assay [10], 5.97%; in [11], 4.34%; in assay [12], 3.78%. Also, the inhibition in assay [13] was 4.79%; in assay [14], 9.01%; in assay [15] it was 25.9%; in assay [16], 1.98%; in [17], 14.8%; in assay [18], 5.41%. The values for the inhibition in assay [19] and in assay [20] were 25.1% and 2.53%, respectively.
